The source of these data is PubChem BioAssay.

Assay [1] relates to Aerobactin synthetase IucA (Klebsiella pneumoniae). Description: IucA aerobactin synthetase inhibitors, biochemical, Tocris library, absorbance (AID 1345561; call rule not given here;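 note: 100% = enzyme without compound and 0% = no enzyme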). The note with it: purified IucA enzyme assay, absorbance (OD) read-out; stronger effect = lower value;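 tested at 8 µM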.
Assay [2] in a line: sensitizers of A549 cells to miR-34 induction, primary screen, imaging, A549 dox-inducible miR-34, nuclei and caspase counts (AID 1347080). The note with it: A549 miR-34 inducible, Hoechst nuclei count, 48 h.
Assay [3] is described as follows: viability rescue of complex I mutant cybrids, primary screen, cell-based, galactose medium, ATP luminescence (AID 1645843;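 active = z-score of at least 1.8 in each of two replicates, scored against plate mean and spread of sample wells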;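 note: positive z means more ATP and so rescue of galactose-driven cybrid death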). The note with it: complex I mutant cybrid cells, 72 h, stronger effect = higher value.
Setting [4] is: stronger effect = lower value, cell number ratio, induced over uninduced.
Setting [5] is: measured here: relative caspase fold change +Dox/-Dox.
The mark [6] stands for this setting: measured here: total cells with miR-34 induction, stronger effect = lower value.
Where [7] appears, read: measured here: total cells without miR-34 induction.

Where “and” joins values, the source holds several entries; their conditions need not be identical. Equal entries are not always repeated. Calls of active or inactive are those of the source.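 Rule for the calls, unless noted: active = compounds whose cell count with miR-34 switched on is under 0.7 times the count with it off; inactive = the rest.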

The remaining activity is the signal under treatment as a percentage of the control signal. As for `O=C1C=CC(=O)C2=C1C1c3ccccc3C2c2ccccc21`, the remaining activity in assay [1] was 104% (inactive). In addition, the fold change in assay [2] (setting [4]) was 0.889 (inactive); in assay [2] (setting [5]) it was 1.44. For the same compound, the cell count worked out at 6130 in assay [2] (setting [6]) and 6900 in assay [2] (setting [7]). In addition, the z-score in assay [3] is -0.705 (inactive).

With `CCC(=O)NC1Cc2ccccc2C(c2ccccc2)C1` (centres undefined), the remaining activity in assay [1] was 124% (inactive). The values for the fold change in assay [2] (setting [4]) and in assay [2] (setting [5]) were 1.02 (inactive) and 1.01, respectively. Also, the cell count in assay [2] (setting [6]) was found to be 8500; in assay [2] (setting [7]) it was 8340. Besides, the z-score in assay [3] is 0.46 (inactive).

Take `CCN(CC)CC1CCN(c2ncc3ncnc(Nc4ccc(F)c(Cl)c4)c3n2)CC1`: in assay [1], the remaining activity is 124% (inactive). Further, the fold change was 0.891 (inactive) in assay [2] (setting [4]) and 1.55 in assay [2] (setting [5]). The cell count in assay [2] (setting [6]) stood at 1440; in assay [2] (setting [7]), 1620. Further, in assay [3], the z-score is -0.675 (inactive).

Regarding `FC(F)(F)c1cccc(-c2noc(-c3cc(-c4ccccc4)c(C(F)(F)F)s3)n2)c1`, the remaining activity in assay [1] is 101% (inactive). In addition, the fold change was 0.966 (inactive) and 0.884 (inactive) in assay [2] (setting [4]); 1.01 and 0.898 in assay [2] (setting [5]). Further, the cell count in assay [2] (setting [6]) was 5830 and 8210; in assay [2] (setting [7]) it was 6040 and 9290. The z-score in assay [3] was 0.175 (inactive).

For `Cc1ccc(OC[C@@H](O)[C@H](C)NC(C)C)c2c1CCC2`, the remaining activity in assay [1] was 82.6% (inactive). For the same compound, the fold change in assay [2] (setting [4]) was 0.94 (inactive); in assay [2] (setting [5]), 1.07. The cell count amounted to 8280 in assay [2] (setting [6]) and 8800 in assay [2] (setting [7]). Also, in assay [3], the z-score is -0.36 (inactive).

For the compound `c1ccc(C2NNCC2c2ccnc3ccccc23)nc1` (centres undefined), the remaining activity in assay [1] was 101% (inactive). Further, the fold change is 0.908 (inactive) in assay [2] (setting [4]) and 1.57 in assay [2] (setting [5]). Besides, the cell count came to 8690 in assay [2] (setting [6]) and 9570 in assay [2] (setting [7]). The z-score in assay [3] is -0.15 (inactive).

`CNc1cc(OC)c(C(=O)N[C@@H]2CCN(Cc3ccccc3)[C@@H]2C)cc1Cl` (racemic): the remaining activity in assay [1] was 104% (inactive). Besides, the results for the fold change in assay [2] (setting [4]) and in assay [2] (setting [5]) were 0.926 (inactive) and 1.02, respectively. Besides, the cell count amounted to 8160 in assay [2] (setting [6]) and 8810 in assay [2] (setting [7]). Also, the z-score in assay [3] is -0.56 (inactive).

In the case of `c1ccc2nc(C3=NCCN3)cnc2c1`, in assay [1], the remaining activity is 98.4% (inactive). The fold change is 0.983 (inactive) in assay [2] (setting [4]) and 0.854 in assay [2] (setting [5]). The cell count in assay [2] (setting [6]) came to 9150; in assay [2] (setting [7]), 9300. Also, in assay [3], the z-score is 0.085 (inactive).

For `c1ccc(COCCCc2cnc[nH]2)cc1`, the remaining activity in assay [1] was 112% (inactive). Further, the fold change is 0.883 (inactive) in assay [2] (setting [4]) and 2.69 in assay [2] (setting [5]). The cell count was 8520 in assay [2] (setting [6]) and 9640 in assay [2] (setting [7]). For the same compound, in assay [3], the z-score is -0.18 (inactive).

In the case of `N=C(CC(O)COc1ccccc1-c1ccccc1)N1CCCCC1` (centres undefined), the remaining activity in assay [1] was 113% (inactive). Also, the fold change in assay [2] (setting [4]) was 0.933 (inactive); in assay [2] (setting [5]) it was 0.891. In addition, the values for the cell count in assay [2] (setting [6]) and in assay [2] (setting [7]) were 6170 and 6610, respectively. Moreover, the z-score in assay [3] was -0.28 (inactive).

For the compound `CC[C@H](CO)Nc1nc(Nc2cccc(-c3ccccn3)c2)c2ncn(C(C)C)c2n1`, in assay [1], the remaining activity is 119% (inactive). In addition, the fold change in assay [2] (setting [4]) is 1.12 (inactive); in assay [2] (setting [5]), 1.35. Further, the figures for the cell count in assay [2] (setting [6]) and in assay [2] (setting [7]) were 1500 and 1340, respectively. Moreover, the z-score in assay [3] was -0.95 (inactive).

In the case of `Cc1cc(/C(=C\Nc2ccc(Cl)cc2)C(=O)Nc2ccc(Cl)cc2)on1`, in assay [1], the remaining activity is 122% (inactive). Further, the fold change in assay [2] (setting [4]) was 0.913 (inactive); in assay [2] (setting [5]), 0.914. Besides, the cell count in assay [2] (setting [6]) turned out to be 7920; in assay [2] (setting [7]) it was 8680. Besides, the z-score in assay [3] was 0.03 (inactive).

With `CN(CCc1ccc(Cl)c(Cl)c1)CC(O)COc1ccc(NS(C)(=O)=O)cc1` (centres undefined), the remaining activity in assay [1] is 107% (inactive). Besides, the fold change in assay [2] (setting [4]) is 0.951 (inactive) and 0.956 (inactive); in assay [2] (setting [5]), 1.56 and 0.961. The cell count is 4180 and 6530 in assay [2] (setting [6]); 4390 and 6830 in assay [2] (setting [7]). In assay [3], the z-score is 0.67 (inactive).

Regarding `N#Cc1cc2[nH]c(=O)c(=O)[nH]c2cc1[N+](=O)[O-]`, in assay [1], the remaining activity was 113% (inactive). In addition, the fold change in assay [2] (setting [4]) was 0.891 (inactive); in assay [2] (setting [5]) it was 1.62. In addition, the figures for the cell count in assay [2] (setting [6]) and in assay [2] (setting [7]) were 9010 and 10100, respectively. The z-score in assay [3] was 0.095 (inactive).

With `C/C=C1/C(=O)C[C@H]2[C@@H]3CCC4=CC(=O)CC[C@]4(C)[C@H]3CC[C@]12C`, the remaining activity in assay [1] was 104% (inactive). Besides, the fold change in assay [2] (setting [4]) is 0.844 (inactive); in assay [2] (setting [5]), 3.69. In addition, the results for the cell count in assay [2] (setting [6]) and in assay [2] (setting [7]) were 6570 and 7790, respectively. The z-score in assay [3] is -0.33 (inactive).

For `c1ccc2oc(C3=NCCN3)cc2c1`, the remaining activity in assay [1] was 116% (inactive). Further, the fold change is 0.904 (inactive) in assay [2] (setting [4]) and 1.14 in assay [2] (setting [5]). Also, the values for the cell count in assay [2] (setting [6]) and in assay [2] (setting [7]) were 8470 and 9370, respectively. For the same compound, the z-score in assay [3] is 0.405 (inactive).

As to `COc1ccc(-c2nc(C(=O)N3CCN(C)CC3)sc2-c2ccc(OC)cc2)cc1`, the remaining activity in assay [1] was 116% (inactive). Further, the fold change is 0.946 (inactive) and 0.989 (inactive) in assay [2] (setting [4]); 2.48 and 0.892 in assay [2] (setting [5]). Further, the cell count in assay [2] (setting [6]) was 5370 and 9040; in assay [2] (setting [7]), 5680 and 9140. Further, in assay [3], the z-score is -0.66 (inactive).

As for `Nc1nc(NCCc2ccc(O)cc2)nc2nc(-c3ccco3)nn12`, the remaining activity in assay [1] was 109% (inactive). Also, the results for the fold change in assay [2] (setting [4]) and in assay [2] (setting [5]) were 0.809 (inactive) and 1.15, respectively. Further, the cell count turned out to be 6780 in assay [2] (setting [6]) and 8380 in assay [2] (setting [7]). Besides, in assay [3], the z-score is -0.54 (inactive).

For the compound `CC(N)(C(=O)O)c1ccc(-c2nn[nH]n2)cc1` (centres undefined), the remaining activity in assay [1] was 94.5% (inactive). Moreover, the results for the fold change in assay [2] (setting [4]) and in assay [2] (setting [5]) were 0.913 (inactive) and 0.762, respectively. Moreover, the cell count in assay [2] (setting [6]) came to 8200; in assay [2] (setting [7]) it was 8980. Further, in assay [3], the z-score was 1.42 (inactive).

With `CN(Cc1ccccc1)C(=O)[C@H](Cc1ccc2ccccc2c1)NC(=O)[C@@H]1CCCN1C(=O)Nc1ccccc1[N+](=O)[O-]`, the remaining activity in assay [1] is 123% (inactive). For the same compound, the fold change in assay [2] (setting [4]) is 0.972 (inactive); in assay [2] (setting [5]), 1.17. Besides, the cell count is 5700 in assay [2] (setting [6]) and 5860 in assay [2] (setting [7]). The z-score in assay [3] was 1.83 (active).

For `Cc1nc2c(c(=O)[nH]1)CSCC2`, the remaining activity in assay [1] is 100% (inactive). In addition, the fold change in assay [2] (setting [4]) is 0.983 (inactive); in assay [2] (setting [5]), 1.6. The cell count was 9080 in assay [2] (setting [6]) and 9230 in assay [2] (setting [7]). Also, in assay [3], the z-score was -0.035 (inactive).

As to `CC1(C)Oc2ccc(C#N)cc2[C@H](N2CCCC2=O)[C@H]1O` (racemic), in assay [1], the remaining activity is 116% (inactive). In addition, the fold change is 0.905 (inactive) in assay [2] (setting [4]) and 1.25 in assay [2] (setting [5]). Besides, the cell count amounted to 8970 in assay [2] (setting [6]) and 9900 in assay [2] (setting [7]). Also, the z-score in assay [3] was 0.155 (inactive).

As for `CC(=O)c1ccc2c(c1)[C@@H]1C=CC[C@@H]1[C@H](c1cc3c(cc1Br)OCO3)N2`, in assay [1], the remaining activity is 128% (inactive). Further, the fold change in assay [2] (setting [4]) is 1.21 (inactive) and 1.03 (inactive); in assay [2] (setting [5]), 0.332 and 1.3. The cell count in assay [2] (setting [6]) was 2540 and 1820; in assay [2] (setting [7]), 2100 and 1760. For the same compound, the z-score in assay [3] is -0.965 (inactive).

Regarding `Nc1nc(-c2ccc(Cl)c(Cl)c2)c(-c2ccncc2)s1`, the remaining activity in assay [1] is 110% (inactive). Further, the fold change in assay [2] (setting [4]) was 0.959 (inactive); in assay [2] (setting [5]) it was 1.23. In addition, the cell count in assay [2] (setting [6]) came out at 8510; in assay [2] (setting [7]), 8870. Further, the z-score in assay [3] was 1.59 (inactive).
